For 15 compounds, inhibition results are on record in ChEMBL document CHEMBL1961873, “Compounds: GSK PKIS; Assays: Nanosyn kinase panel” (2012).

Each structure is given as a SMILES string.

What is called inhibition is the change of the read-out against control, counted positive when it falls.

For test [1], the target named is MAP/microtubule affinity-regulating kinase 3 (Homo sapiens) (UniProt P27448). To be noted: at 1 µM.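 Further: reported values are averaged percent inhibition of MARK3.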
Test [2] concerns the target T1, MAP/microtubule affinity-regulating kinase 4 (Homo sapiens) (UniProt Q96L34).
T1 sequence (whole entry): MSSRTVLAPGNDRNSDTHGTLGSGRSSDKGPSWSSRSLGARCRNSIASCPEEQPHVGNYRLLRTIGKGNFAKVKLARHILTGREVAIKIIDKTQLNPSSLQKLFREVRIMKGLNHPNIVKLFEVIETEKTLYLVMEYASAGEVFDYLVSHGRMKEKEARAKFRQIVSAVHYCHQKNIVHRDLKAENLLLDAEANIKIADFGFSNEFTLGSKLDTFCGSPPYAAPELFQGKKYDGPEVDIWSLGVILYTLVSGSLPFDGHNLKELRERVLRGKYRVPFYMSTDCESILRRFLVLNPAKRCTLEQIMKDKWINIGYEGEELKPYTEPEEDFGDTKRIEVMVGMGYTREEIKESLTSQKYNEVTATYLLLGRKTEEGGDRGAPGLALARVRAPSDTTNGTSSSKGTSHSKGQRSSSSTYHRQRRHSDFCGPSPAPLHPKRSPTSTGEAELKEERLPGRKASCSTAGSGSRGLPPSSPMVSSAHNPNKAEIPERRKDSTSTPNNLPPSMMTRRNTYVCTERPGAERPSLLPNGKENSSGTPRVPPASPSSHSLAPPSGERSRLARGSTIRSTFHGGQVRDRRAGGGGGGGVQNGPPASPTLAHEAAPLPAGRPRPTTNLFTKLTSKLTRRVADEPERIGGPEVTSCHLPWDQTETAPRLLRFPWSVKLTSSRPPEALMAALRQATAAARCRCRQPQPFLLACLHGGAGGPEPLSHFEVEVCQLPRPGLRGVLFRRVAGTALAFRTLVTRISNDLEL
To be noted: at 0.1 µM.

Test [3] addresses T1, MAP/microtubule affinity-regulating kinase 4 (Homo sapiens). The following applies: at 1 µM.
The target of test [4] is Maternal embryonic leucine zipper kinase (Homo sapiens) (UniProt Q14680). To be noted: at 0.1 µM.
The target is the same in test [5]. The following applies: at 1 µM.
Test [6] has as its target MAP kinase-interacting serine/threonine-protein kinase 1 (Homo sapiens) (UniProt Q9BUB5). To be noted: at 0.1 µM.
The target is the same in test [7]. To be noted: at 1 µM.
Test [8] addresses MAP kinase-interacting serine/threonine-protein kinase 2 (Homo sapiens) (UniProt Q9HBH9). To be noted: at 0.1 µM.
For test [9] the target is unchanged. The following applies: at 1 µM.
Test [10] addresses Serine/threonine-protein kinase MARK2 (Homo sapiens) (UniProt Q7KZI7). To be noted: at 0.1 µM.

Maternal embryonic leucine zipper kinase (Homo sapiens), sequence (Q14680 whole entry, looked up): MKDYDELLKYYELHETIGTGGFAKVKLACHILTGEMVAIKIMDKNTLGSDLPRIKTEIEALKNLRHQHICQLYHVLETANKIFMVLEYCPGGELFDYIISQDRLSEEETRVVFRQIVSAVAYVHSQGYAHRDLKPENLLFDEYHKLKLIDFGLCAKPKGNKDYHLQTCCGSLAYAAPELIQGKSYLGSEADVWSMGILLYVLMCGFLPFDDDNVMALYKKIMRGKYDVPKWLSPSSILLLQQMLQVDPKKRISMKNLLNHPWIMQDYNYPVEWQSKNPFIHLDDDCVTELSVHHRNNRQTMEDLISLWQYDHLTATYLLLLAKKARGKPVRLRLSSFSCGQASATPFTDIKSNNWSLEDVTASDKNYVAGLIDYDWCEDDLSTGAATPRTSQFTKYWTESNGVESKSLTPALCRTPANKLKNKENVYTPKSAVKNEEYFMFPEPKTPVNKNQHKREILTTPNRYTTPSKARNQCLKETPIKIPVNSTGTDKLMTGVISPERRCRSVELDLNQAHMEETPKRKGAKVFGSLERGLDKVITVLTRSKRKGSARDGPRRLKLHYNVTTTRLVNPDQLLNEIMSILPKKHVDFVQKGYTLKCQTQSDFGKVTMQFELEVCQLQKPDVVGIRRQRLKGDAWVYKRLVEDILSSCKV
MAP/microtubule affinity-regulating kinase 3 (Homo sapiens), sequence (P27448 whole entry, looked up): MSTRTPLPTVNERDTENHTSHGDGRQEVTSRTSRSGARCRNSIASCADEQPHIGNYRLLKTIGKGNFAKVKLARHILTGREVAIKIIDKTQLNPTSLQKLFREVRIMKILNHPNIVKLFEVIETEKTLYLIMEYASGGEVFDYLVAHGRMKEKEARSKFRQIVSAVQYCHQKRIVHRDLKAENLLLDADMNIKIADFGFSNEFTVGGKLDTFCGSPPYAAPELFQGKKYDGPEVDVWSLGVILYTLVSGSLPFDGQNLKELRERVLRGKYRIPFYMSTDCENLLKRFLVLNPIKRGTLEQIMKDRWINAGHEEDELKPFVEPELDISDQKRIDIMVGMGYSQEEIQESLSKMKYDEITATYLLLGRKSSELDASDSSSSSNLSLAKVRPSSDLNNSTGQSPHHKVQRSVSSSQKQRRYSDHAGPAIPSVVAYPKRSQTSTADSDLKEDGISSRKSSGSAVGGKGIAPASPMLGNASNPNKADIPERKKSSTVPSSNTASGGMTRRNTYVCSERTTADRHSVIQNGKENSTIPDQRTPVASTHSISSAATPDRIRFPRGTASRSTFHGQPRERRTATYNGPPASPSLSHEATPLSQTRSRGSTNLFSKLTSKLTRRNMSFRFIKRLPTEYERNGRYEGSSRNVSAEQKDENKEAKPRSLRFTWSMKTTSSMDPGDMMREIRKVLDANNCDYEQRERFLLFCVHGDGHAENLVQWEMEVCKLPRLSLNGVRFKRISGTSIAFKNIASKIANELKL
Serine/threonine-protein kinase MARK2 (Homo sapiens), sequence (Q7KZI7 whole entry): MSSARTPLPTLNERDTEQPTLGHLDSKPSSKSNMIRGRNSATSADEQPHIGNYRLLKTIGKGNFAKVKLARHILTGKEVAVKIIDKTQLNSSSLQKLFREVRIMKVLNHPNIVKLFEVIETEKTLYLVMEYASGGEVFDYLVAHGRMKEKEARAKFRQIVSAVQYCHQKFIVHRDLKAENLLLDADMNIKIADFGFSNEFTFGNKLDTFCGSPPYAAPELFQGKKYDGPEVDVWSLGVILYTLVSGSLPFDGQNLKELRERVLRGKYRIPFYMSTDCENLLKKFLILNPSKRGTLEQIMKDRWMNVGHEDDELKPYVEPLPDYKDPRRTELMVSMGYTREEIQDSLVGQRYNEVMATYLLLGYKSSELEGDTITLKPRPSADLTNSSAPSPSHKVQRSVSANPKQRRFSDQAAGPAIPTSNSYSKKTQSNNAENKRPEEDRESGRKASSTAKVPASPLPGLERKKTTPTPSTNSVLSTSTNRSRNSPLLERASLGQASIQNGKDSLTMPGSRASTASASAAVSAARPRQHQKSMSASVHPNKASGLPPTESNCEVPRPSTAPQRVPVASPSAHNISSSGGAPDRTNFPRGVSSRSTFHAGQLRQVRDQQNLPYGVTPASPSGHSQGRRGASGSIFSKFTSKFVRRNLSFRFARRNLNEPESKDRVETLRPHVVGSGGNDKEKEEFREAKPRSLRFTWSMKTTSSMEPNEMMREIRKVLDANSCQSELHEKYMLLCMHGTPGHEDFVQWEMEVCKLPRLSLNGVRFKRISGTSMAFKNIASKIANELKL
MAP kinase-interacting serine/threonine-protein kinase 1 (Homo sapiens), sequence (Q9BUB5 whole entry, looked up): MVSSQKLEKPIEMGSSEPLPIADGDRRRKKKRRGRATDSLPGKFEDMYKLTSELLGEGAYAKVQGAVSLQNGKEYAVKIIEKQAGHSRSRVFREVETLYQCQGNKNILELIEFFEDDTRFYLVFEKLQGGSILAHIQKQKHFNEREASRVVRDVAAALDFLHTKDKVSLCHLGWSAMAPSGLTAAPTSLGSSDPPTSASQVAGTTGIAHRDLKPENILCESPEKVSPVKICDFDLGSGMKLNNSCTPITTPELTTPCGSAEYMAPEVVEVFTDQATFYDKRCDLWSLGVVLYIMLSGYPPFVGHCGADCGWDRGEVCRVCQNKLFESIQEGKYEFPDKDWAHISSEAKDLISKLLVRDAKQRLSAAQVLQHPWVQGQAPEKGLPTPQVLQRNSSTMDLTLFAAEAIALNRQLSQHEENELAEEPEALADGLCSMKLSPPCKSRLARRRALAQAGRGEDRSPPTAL
MAP kinase-interacting serine/threonine-protein kinase 2 (Homo sapiens), sequence (Q9HBH9 whole entry, looked up): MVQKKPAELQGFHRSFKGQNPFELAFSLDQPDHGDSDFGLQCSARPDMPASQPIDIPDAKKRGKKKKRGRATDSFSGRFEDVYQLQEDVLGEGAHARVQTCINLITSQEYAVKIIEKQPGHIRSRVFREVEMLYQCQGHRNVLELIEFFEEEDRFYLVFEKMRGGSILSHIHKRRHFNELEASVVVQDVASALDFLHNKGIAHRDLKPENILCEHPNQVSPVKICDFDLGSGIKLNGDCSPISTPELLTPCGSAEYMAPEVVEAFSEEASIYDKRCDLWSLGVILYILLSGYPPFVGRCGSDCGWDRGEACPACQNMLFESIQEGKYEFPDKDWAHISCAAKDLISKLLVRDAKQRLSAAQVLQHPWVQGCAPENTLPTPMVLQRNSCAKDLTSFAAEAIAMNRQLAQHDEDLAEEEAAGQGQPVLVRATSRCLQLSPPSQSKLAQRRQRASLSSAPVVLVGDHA

Regarding `COc1cc(Nc2ncc3c(C)nc(-c4cccc(Oc5ccccc5)c4)n3n2)cc(OC)c1OC`, the inhibition came out at 29.3% in test [1]; 1.25% in test [2]; 3.17% in test [3]; 3.48% in test [4]; 10.8% in test [5]; 0.32% in test [6]. Further, the inhibition in [7] was determined as 0.56%; in [8], 0.07%; in test [9] it was 1.2%; in test [10] it was 0.41%.

In the case of `COc1cc(C)c(N(C)C(=O)CN(C)C)cc1Nc1nc(Nc2cccc(F)c2C(N)=O)c2cc[nH]c2n1`, the inhibition in test [1] was 4.11%; in test [2], 1.12%; in test [3], 1.75%; in test [4], -1.34%; in test [5], 5.45%; in test [6] it was -0.51%. Moreover, the inhibition is 1.72% in [7], -1.19% in [8], -0.74% in test [9] and 0.4% in test [10].

Regarding `CNC(=O)c1cncc(/C=C/c2c(C)cccc2C)c1`, the inhibition in test [1] was 2%; in [2], -0.27%; in test [3], 1.46%; in test [4], -1.92%; in [5], 0.37%; in [6], -0.2%. For the same compound, the inhibition in test [7] is 8.06%; in [8], 0.57%; in test [9], 5.36%; in test [10], 0.03%.

For `CCc1ccc(Oc2nccc(-c3c(-c4ccc(F)cc4)ncn3C3CCNCC3)n2)cc1`, the inhibition turned out to be 7.86% in [1]; 2.89% in [2]; 4.67% in test [3]; 6.32% in test [4]; 5.64% in test [5]; 2.17% in [6]. In addition, the inhibition in test [7] came to 4.48%; in test [8], 3.36%; in [9], 3.52%; in test [10], 1.93%.

As to `NS(=O)(=O)c1ccc(N/N=C2\C(=O)Nc3ccc(C(=O)NCCCn4ccnc4)cc32)cc1`, the inhibition in test [1] was determined as 5.47%; in test [2], 3.39%; in [3], 14.6%; in test [4], 6.78%; in test [5] it was 46.9%; in [6], 7.7%. The inhibition in test [7] is 16.8%; in test [8], 3.98%; in [9], 14.2%; in test [10] it was 1.13%.

In the case of `COc1cc(Nc2ncc3c(C)nc(-c4cccc(C(F)(F)F)c4)n3n2)cc(OC)c1OC`, the inhibition in test [1] came out at 7.63%; in test [2], 1.28%; in test [3], 7.81%; in test [4], 13.1%; in test [5] it was 63.1%; in test [6], 3.56%. Further, the inhibition is 7.34% in test [7], 2.94% in test [8], 6% in test [9] and 0.26% in [10].

Take `COC(=O)Nc1nc2ccc(Sc3ccc(NC(=O)Nc4cc(C(F)(F)F)ccc4F)cc3)cc2[nH]1`: the inhibition in [1] is 1.81%; in test [2], -1.27%; in test [3], -0.2%; in test [4] it was -2.18%; in [5], -2.88%; in test [6] it was -0.03%. Besides, the inhibition was determined as 4.58% in [7], 0.6% in [8], 1.48% in test [9] and 0.92% in test [10].

Turning to `Fc1ccc(-c2c(-c3ccncc3)nc3n2CCS3)cc1`, the inhibition in [1] turned out to be 11.9%; in test [2], 1.3%; in test [3], 2.25%; in test [4], 4.24%; in test [5] it was 7.4%; in [6], 0.84%. In addition, the inhibition in [7] was found to be 8.91%; in test [8] it was 0.34%; in test [9] it was 6.79%; in test [10], 1.04%.

`O=C(NCC1CC1)c1ccc(-c2cccc(C(=O)NC3CC3)c2)cc1`: the inhibition in test [1] was found to be 6.77%; in [2], 0.89%; in [3], 0.47%; in [4] it was 1.66%; in [5] it was 0.83%; in test [6], 1.09%. Besides, the inhibition is 0.19% in test [7], -1.06% in [8], 0.04% in test [9] and 0.08% in test [10].

Take `NS(=O)(=O)c1ccc(Nc2cc(-c3ccc(O)c(F)c3)n[nH]2)cc1`: the inhibition is 4.97% in test [1]; 1.26% in [2]; 11.7% in test [3]; -5.49% in test [4]; 39.3% in [5]; -0.77% in test [6]. Also, the inhibition in [7] came to 6.93%; in test [8] it was 0.26%; in test [9] it was 7.33%; in test [10] it was 0.4%.

For the compound `O=C1Nc2ccc(I)cc2C1=Cc1cc(Br)c(O)c(Br)c1`, the inhibition in test [1] turned out to be 2.16%; in [2] it was 1.14%; in [3], 2.32%; in test [4] it was 2.86%; in [5] it was 13.8%; in test [6] it was 2.2%. Further, the inhibition is 7.73% in [7], 2.51% in [8], 17.6% in [9] and -0.39% in test [10].

As for `O=C(Nc1n[nH]c2cc(-c3ccccc3)ccc12)C1CC1`, the inhibition is 9.09% in test [1]; 2.2% in [2]; 5.77% in test [3]; 5.64% in [4]; 3.69% in test [5]; 6.55% in test [6]. For the same compound, the inhibition is 31.4% in test [7], 3.14% in test [8], 10.2% in [9] and 1.54% in test [10].

In the case of `Fc1ccc(-c2ncn(CCCN3CCOCC3)c2-c2ccncc2)cc1`, the inhibition in test [1] was 22%; in [2], 0.52%; in test [3] it was 0.72%; in [4], -0.32%; in [5], -0.03%; in [6] it was -0.96%. Moreover, the inhibition in test [7] is 0.15%; in test [8], -1.39%; in test [9] it was -0.24%; in test [10], -1.95%.

Turning to `N#Cc1ccc(Oc2nccc(-c3c(-c4ccc(F)cc4)ncn3C3CCNCC3)n2)cc1`, the inhibition in test [1] was 0.33%; in [2] it was 2.3%; in test [3] it was 2.46%; in test [4] it was 6.59%; in test [5], 4.91%; in test [6], 2.51%. The inhibition in [7] was 2.45%; in test [8], -0.25%; in [9], -0.69%; in [10], -1.85%.

As to `CN1CCN(CCCNc2nc3ccc(Oc4ccc(NC(=O)Nc5cc(C(F)(F)F)ccc5F)cc4)cc3[nH]2)CC1`, the inhibition in [1] was 0.11%; in test [2], 1.5%; in test [3] it was 2.34%; in [4], 0.4%; in [5], -0.26%; in test [6] it was 2.77%. In addition, the inhibition is 15.5% in test [7], 0.67% in test [8], 9.51% in test [9] and -0.44% in test [10].
